Screening results as filed in PubChem.
Most compounds without a hit are left out; they make up all but 5.8% or so of the library.
KB-3-1 tox: KB-3-1 parental cell cytotoxicity. KB-3-1 viability, CellTiter-Glo ATP luminescence, 72 h. Potency, µM (top dose mostly 46.1 µM), hits mostly cytotoxic. hit rate 1.4% among 400,000. AID 1347075; further: on the % scale 0 is the no-effect control and ±100 the full control effect; nearly all actives have a fitted effect of over 60% in size
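Parental KB-3-1 adenocarcinoma cells in phenol-red-free DMEM with 10% FBS were pin-treated with compounds at several concentrations, incubated 72 h at 37 °C, and viability read by CellTiter-Glo luminescence; concentration-effect curves were fitted after normalization.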
PINK1 modulator: PINK1 expression modulation. hit rate 0.2% among 410,000. PINK1 immunofluorescence, high-content cytometry, 24 h. Potency, µM (highest dose often 76.6 µM), for inactives: top-dose activation (PINK1 increase), usual class: activators; active means well fitted activation curve with a large enough effect; inconclusive means small, poorly fitted or top-dose-only effect; cell line not stated here; further: % of control where 0% means no effect; nearly all actives have a fitted effect of over 65% in size
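Readout is PINK1 immunofluorescence, quantified alongside mitochondrial, cell and nuclear markers by laser-scanning microplate cytometry. Cells from a stable line were exposed to compound titrations (5 concentrations) for 24 hours, with CCCP controls.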
12-LOX inh: blocks human arachidonate 12S-lipoxygenase | purified 12hLO, xylenol orange hydroperoxide absorbance | Potency, µM (top dose mostly 108 µM), without a hit: top-dose activity change, negative = inhibition, usual class: inhibitors | hit rate 1.1% among 580,000 | AID 1671190; further: on the % scale 0 is the no-effect control and ±100 the full control effect
Target sequence (P18054 whole entry, looked up): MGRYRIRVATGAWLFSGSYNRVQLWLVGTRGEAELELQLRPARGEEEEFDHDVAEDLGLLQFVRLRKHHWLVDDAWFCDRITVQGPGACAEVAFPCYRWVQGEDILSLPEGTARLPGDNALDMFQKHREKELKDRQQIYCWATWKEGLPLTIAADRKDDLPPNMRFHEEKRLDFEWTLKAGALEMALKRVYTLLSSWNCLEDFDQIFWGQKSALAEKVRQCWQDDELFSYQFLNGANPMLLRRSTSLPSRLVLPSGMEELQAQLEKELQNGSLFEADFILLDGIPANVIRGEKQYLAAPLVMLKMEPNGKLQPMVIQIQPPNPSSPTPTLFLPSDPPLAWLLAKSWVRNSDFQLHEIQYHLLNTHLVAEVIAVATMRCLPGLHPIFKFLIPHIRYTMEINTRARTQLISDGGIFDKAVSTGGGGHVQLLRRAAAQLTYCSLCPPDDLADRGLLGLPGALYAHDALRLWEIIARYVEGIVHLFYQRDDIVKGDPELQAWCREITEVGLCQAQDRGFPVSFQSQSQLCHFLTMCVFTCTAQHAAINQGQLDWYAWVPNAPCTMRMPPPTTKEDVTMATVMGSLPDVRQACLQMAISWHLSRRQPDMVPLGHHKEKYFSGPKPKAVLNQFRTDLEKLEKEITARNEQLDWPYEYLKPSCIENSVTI
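Hydroperoxide product was detected by ferrous iron/xylenol orange as the 573 to 405 nm absorbance ratio. Arachidonic acid at 40 uM (final) was turned over for 30 min at room temperature by 150 nM human 12hLO, pH 7.0 Hepes buffer, after 15 min compound preincubation.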
MCF10A rerep: induces DNA re-replication in MCF 10a normal breast cells | MCF 10A DNA re-replication, Hoechst nuclear intensity, 48 h | Potency, µM (titrated, usually from 46.1 µM), inactives show at the top dose activity, positive = re-replication, usual class: activators | hit rate 2.9% among 350,000 | AID 624296; further: % of control where 0% means no effect; nearly all actives have a fitted effect of over 50% in size
KB-V1 cytotox: kills drug-selected multidrug resistant KB-V1 cells. KB-V1 MDR cells viability, CellTiter-Glo, 72 h. Potency, µM (highest dose often 46.1 µM), usual class: cytotoxic. hit rate 3.4% among 400,000. AID 1347076; further: on the % scale 0 is the no-effect control and ±100 the full control effect; nearly all actives have a fitted effect of over 60% in size
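Potencies derive from concentration-effect curves fitted to normalized luminescence (CellTiter-Glo) of KB-V1 cells treated for 72 h at 37 degrees C in phenol-red-free DMEM containing 10% FBS.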
SW480 rereplic: DNA re-replication induction in SW480 cells | SW480 DNA re-replication, Hoechst DNA content imaging, 48 h | Potency, µM (highest dose often 46.1 µM), for inactives: at the highest dose re-replication activation, most hits filed as activators | hit rate 1.8% among 340,000 | AID 624297; further: % of control where 0% means no effect; nearly all actives have a fitted effect of over 55% in size
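Image-based read-out: total Hoechst fluorescence of nuclei (405 nm excitation, 500-530 nm emission), with hits raising the fraction of high-intensity nuclei. SW480 colon cells incubated 48 hr with compounds at 37 C.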
* = called active by the depositor; [ ] = another dose, or the depositor's remark. Unless noted, the call rests on the fitted dose curve; in most records, active means well fitted curve in the direction sought with a large enough effect; inconclusive means small, poorly fitted or top-dose-only effect, or another doubt; inactive means no such curve, though single readings can be large; an effect the other way counts as inactive or inconclusive. Potency means the concentration at half of the fitted maximal effect.

Cc1ccccc1OCCNc1ccc([N+](=O)[O-])c2cccnc12 was read as 12-LOX inh 16%.
CCOC(=O)[C@]12Cc3ccccc3[C@H]1N(Cc1ccccc1)C(=O)c1cc(OC)ccc12 was read as KB-3-1 tox inconclusive, PINK1 modulator 1%, 12-LOX inh 0% and KB-V1 cytotox inconclusive.
Cc1nn(Cc2ccccc2)c(Cl)c1C(=O)OCC(=O)Nc1cccc2ccccc12 was read as KB-3-1 tox inconclusive, PINK1 modulator inconclusive, 12-LOX inh 6%, MCF10A rerep inconclusive, KB-V1 cytotox 16µM* and SW480 rereplic -1%.
For CCN(CC)C1=NC(=[N+](CC)CC)c2ccccc21 the results were KB-3-1 tox 10µM*, PINK1 modulator 4%[38.3 µM], 12-LOX inh 0%, MCF10A rerep inconclusive, KB-V1 cytotox inactive and SW480 rereplic inconclusive.
CC1OC(OC2CCC3(C=O)[C@H]4CCC5(C)C(C6=CC(=O)OC6)CCC5(O)[C@@H]4CCC3(O)C2)CC(O)C1O (some centres not stated) was read as 12-LOX inh -9%.
COc1cc(CCC(=O)N2CCC3(CC2)NCc2ccccc2-n2ccnc23)on1 was read as 12-LOX inh -1%.
COc1ccc2c(c1)C1(CCNC1)C(=O)N2 (configuration not stated) was read as 12-LOX inh 63%.
O=C1NC(=O)C(=Cc2csc3ccccc23)C(=O)N1 was read as KB-3-1 tox inactive, PINK1 modulator 7%, 12-LOX inh 40µM*, MCF10A rerep 1%, KB-V1 cytotox inactive and SW480 rereplic 0%.
`O=C(Cc1ccc(Cl)cc1)N1Cc2ccccc2CC2(CCCN2CC2CCNC2)C1` (configuration not stated) gave 12-LOX inh 6%[6.33 µM].
Screening CCC1(O)C(=O)OCc2c1cc1n(c2=O)Cc2cc3c(N)cccc3nc2-1 (configuration not stated) returned KB-3-1 tox 0.21µM*, PINK1 modulator -6%, 12-LOX inh -17%, MCF10A rerep -10%, KB-V1 cytotox 1.5µM* and SW480 rereplic inconclusive.
For COCCNC(=O)c1c(NC(=O)c2ccco2)n(Cc2ccccc2)c2nc3ccccc3nc12 the results were KB-3-1 tox inactive, PINK1 modulator 3%, 12-LOX inh inconclusive, MCF10A rerep inconclusive, KB-V1 cytotox inactive and SW480 rereplic 2.6µM*.
Screening CC(=O)O/C(=C1\CC2C3CC=C4CC(OC(C)=O)CCC4(C)C3CCC2(C)C1=O)C(F)(F)F (configuration not stated) returned KB-3-1 tox inconclusive, PINK1 modulator inconclusive, 12-LOX inh -11%, MCF10A rerep inconclusive, KB-V1 cytotox 10µM* and SW480 rereplic -2%.
Screening CC(C)(O)[C@H]1O[C@H]2CC[C@@]3(C)[C@@](O)(CC[C@H]4Cc5c([nH]c6ccccc56)[C@@]43C)C2=CC1=O returned KB-3-1 tox inactive, PINK1 modulator 6%, MCF10A rerep inconclusive, KB-V1 cytotox inactive and SW480 rereplic 0.73µM*.
